These results are taken from PubChem BioAssay (EPA / NIEHS).

Structures are written as SMILES. Records with an inconclusive call do not appear. Calls of active or inactive are those of the source. Rule for the calls, unless noted: active = hit-call score of the fitted dose curve at least 0.9, where 1 is the maximum; inactive = score below 0.9.

Test [1] is described as follows: APR_HepG2_CellCycleArrest_1hr: Apredica 1-hour HepG2 Assay for Cell Cycle Arrest (AID 2282666). As to conditions: high-content imaging, actives raise or lower the signal. The method in brief:
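HepG2 cells exposed for 1 h to 0.39–200 uM compound (0.5% DMSO). Fixed, Hoechst-stained nuclei imaged by ArrayScan; DNA content quantified by Cell Cycle analysis; bidirectional fit against DMSO.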

Test [2] is described as follows: ACEA_ER_80hr: ACEA Biosciences xCELLigence Real-Time Cell Analysis on Estrogen Receptor Agonism for Proliferation (AID 2282667; active = hit-call score of the fitted dose curve at least 0.9, where 1 is the maximum). As to conditions: T47D proliferation, impedance (xCELLigence), 80 h. In outline:
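Real-time impedance growth kinetics of human T-47D breast cells read 80 h after dosing, gain-of-signal fitted relative to DMSO. Compounds: 1:4 serial series, top final concentration 100 uM, n = 2.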

Test [3] can be described thus: APR_HepG2_CellLoss_1hr: Apredica 1-hour HepG2 Assay for Cell Loss (AID 2282668).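 Note: curves fitted both ways against DMSO so gain or loss of cells counts.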 The conditions noted are these: high-content imaging. The method in brief: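 HepG2 cells were treated for 1 h with compound at 0.39–200 uM, in duplicate, in 0.5% DMSO. After formaldehyde fixation, Hoechst 33342-stained nuclei were imaged on an ArrayScan to count cells. Data were fitted bidirectionally versus DMSO.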

A short description of test [4]: APR_HepG2_MicrotubuleCSK_1hr: Apredica 1-hour HepG2 Assay for Microtubule CSK Stabilty (AID 2282669). The conditions noted are these: HepG2 microtubule cytoskeleton imaging, actives raise or lower the signal. The method in brief: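 HepG2 cells exposed 1 h to 0.39–200 uM compound (0.5% DMSO, duplicates), then formaldehyde-fixed, permeabilized and immunostained for alpha-tubulin with Hoechst nuclei. Imaged by ArrayScan high-content analysis; bidirectional fit versus DMSO.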

A short description of test [5]: APR_HepG2_p53Act_1hr: Apredica 1-hour HepG2 Assay for p53 Activation (AID 2282671). The conditions noted are these: high-content imaging, actives raise or lower the signal. The method in brief: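 HepG2 cells treated 1 h with compound at 0.39–200 uM (10 concentrations, duplicate) in 0.5% DMSO. Formaldehyde-fixed, permeabilised cells immunostained for p53 with Hoechst 33342; high-content imaging, bidirectional fit versus DMSO.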

A short description of test [6]: APR_HepG2_MitoticArrest_1hr: Apredica 1-hour HepG2 Assay for Mitotic Arrest (AID 2282672). The conditions noted are these: high-content imaging, actives raise or lower the signal. The method in brief: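 HepG2 cells exposed 1 hr to compounds at 0.39–200 uM (0.5% v/v DMSO final), then fixed in 3.7% formaldehyde and immunostained for phospho-histone H3 with Hoechst 33342. Mitotic arrest scored by automated fluorescence imaging, fitted bidirectionally versus DMSO.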

Test [7] is described as follows: APR_HepG2_P-H2AX_1hr: Apredica 1-hour HepG2 Assay for H2AX Phosphorylation (AID 2282673). The conditions noted are these: high-content imaging, actives raise or lower the signal. In outline: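 HepG2 dosed 1 hr at 0.39-200 uM (0.5% DMSO final), duplicate. Fixed in 3.7% formaldehyde, Triton permeabilized, immunostained for phospho-histone H2A.x (1:200) with Hoechst 33342; ArrayScan 20x imaging, bidirectional fit vs DMSO.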

Test [8] is described as follows: APR_HepG2_MitoMass_1hr: Apredica 1-hour HepG2 Assay for Mitochondrial Mass (AID 2282674). The conditions noted are these: high-content imaging, actives raise or lower the signal. The method in brief: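 HepG2 cells dosed 1 hr with 0.39-200 uM compound (0.5% DMSO), duplicate wells. Mitochondria stained with 250 nM MitoTracker Red CMXRos for 30 min before formaldehyde fixation, imaged at 20x by ArrayScan; bidirectional fit versus DMSO.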

Test [9] is described as follows: APR_HepG2_CellCycleArrest_24hr: Apredica 24-hour HepG2 Assay for Cell Cycle Arrest (AID 2282905).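 Note: cell cycle arrest scored as ratio of 2N to 4N nuclear DNA content.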 The conditions noted are these: imaging, actives raise or lower the signal. The method in brief: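 Cell cycle arrest is scored from nuclear DNA content measured by high-content imaging of Hoechst 33342-stained HepG2 cells following 24-hour treatment at ten concentrations up to 200 uM, with DMSO as baseline.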

Test [10] in a line: APR_HepG2_StressKinase_1hr: Apredica 1-hour HepG2 Assay for Stress Kinase (AID 2282906). As to conditions: HepG2 stress kinase (phospho-c-Jun) imaging, actives raise or lower the signal. In outline: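 HepG2 cells dosed 0.39-200 uM (0.5% DMSO) for 1 h, then formaldehyde-fixed. Stress kinase read by phospho-c-Jun immunofluorescence using high-content imaging; bidirectional fit vs DMSO.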

Test [11] can be described thus: APR_HepG2_NuclearSize_24hr: Apredica 24-hour HepG2 Assay for Nuclear Size (AID 2282907). As to conditions: high-content imaging, actives raise or lower the signal. In outline: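 Compounds in DMSO (final 0.5%) were added to human HepG2 hepatoma cells at ten concentrations up to 200 uM for 24 hr. Fixed nuclei were stained with Hoechst 33342, and nuclear diameter was quantified from automated images.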

A short description of test [12]: APR_HepG2_CellLoss_24hr: Apredica 24-hour HepG2 Assay for Cell Loss (AID 2282908). As to conditions: high-content imaging. The method in brief: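 Cell number is quantified by fluorescence imaging of Hoechst 33342-stained nuclei following dosing at 0.39–200 uM in 0.5% DMSO. Curves are fitted in both directions from the DMSO baseline.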
A short description of test [13]: APR_HepG2_MicrotubuleCSK_24hr: Apredica 24-hour HepG2 Assay for Microtubule CSK Stabilty (AID 2282909). As to conditions: HepG2 microtubule cytoskeleton imaging, actives raise or lower the signal. The method in brief:
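Steps: dose HepG2 for 24 h (0.39–200 uM, 0.5% DMSO); fix 30 min in 3.7% formaldehyde at room temperature; permeabilize; stain alpha-tubulin 60 min; image microtubule cytoskeleton at 20x. Signal change fitted in both directions relative to DMSO.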

A short description of test [14]: APR_HepG2_MitoticArrest_24hr: Apredica 24-hour HepG2 Assay for Mitotic Arrest (AID 2282910). The conditions noted are these: high-content imaging, actives raise or lower the signal. In outline:
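Compounds are dosed onto HepG2 cells across ten concentrations up to 200 uM for 24 hr. Cells are then fixed in 3.7% formaldehyde, permeabilised, and labelled for phospho-histone H3 and nuclei; images are scored by cell cycle analysis and fitted bidirectionally relative to DMSO.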

The nature of test [15]: APR_HepG2_MitoMembPot_24hr: Apredica 24-hour HepG2 Assay for Mitochondrial Membrane Potential (AID 2282911). As to conditions: imaging, actives raise or lower the signal. In outline: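 Mitochondrial membrane potential imaged via MitoTracker Red CMXRos (250 nM, 30 min pre-fixation) in fixed HepG2 cells with Hoechst nuclear identification. Ten concentrations 0.39–200 uM, 24 h treatment, 0.5% DMSO; CCCP as positive control.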

Test [16] is described as follows: APR_HepG2_p53Act_24hr: Apredica 24-hour HepG2 Assay for p53 Activation (AID 2282913).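 Note: p53 protein immunofluorescence averaged per cell in HepG2 with Hoechst nuclei.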 The conditions noted are these: high-content imaging, actives raise or lower the signal. In outline:
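Fluorescence imaging of formaldehyde-fixed HepG2 cells labelled for p53 and with Hoechst, 24 h after dosing (0.39–200 uM, duplicate wells, 0.5% v/v DMSO). Signal fitted in both directions relative to DMSO.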

Test [17] is described as follows: APR_HepG2_CellCycleArrest_72hr: Apredica 72-hour HepG2 Assay for Cell Cycle Arrest (AID 2282914). The conditions noted are these: high-content imaging, actives raise or lower the signal. In outline: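 Read-out: nuclear DNA content from Hoechst 33342 high-content imaging (20x, six fields/well) after 3.7% formaldehyde fixation, fitted bidirectionally against DMSO. Treatment was 72 h in HepG2, ten concentrations 0.39–200 uM, duplicate, 0.5% DMSO.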

Test [18] can be described thus: APR_HepG2_MitoMembPot_1hr: Apredica 1-hour HepG2 Assay for Mitochondrial Membrane Potential (AID 2282675). The conditions noted are these: imaging, actives raise or lower the signal. In outline:
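HepG2 cells dosed 1 hour with 0.39–200 uM compound in duplicate, 0.5% DMSO final. MitoTracker Red CMXRos (250 nM, 30 min) loaded before formaldehyde fixation; fluorescence quantified by high-content imaging, bidirectional fitting versus DMSO.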

Test [19] is described as follows: APR_HepG2_MitoMass_24hr: Apredica 24-hour HepG2 Assay for Mitochondrial Mass (AID 2282912). The conditions noted are these: high-content imaging, actives raise or lower the signal. The method in brief:
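The liver line HepG2 was dosed in duplicate across a 0.39–200 uM series, with final DMSO held at 0.5% v/v, and harvested at 24 hr. High-content imaging measured mitochondrial dye staining.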

Test [20] can be described thus: APR_HepG2_NuclearSize_1hr: Apredica 1-hour HepG2 Assay for Nuclear Size (AID 2282670). The conditions noted are these: high-content imaging, actives raise or lower the signal. The method in brief: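 HepG2 cells dosed 1 hr with 0.39–200 uM compound (0.5% DMSO), formaldehyde-fixed, Hoechst 33342-stained and imaged at 20x; nuclear diameter from nuclear stain, fitted bidirectionally against DMSO.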

As for `COC(=O)NS(=O)(=O)c1ccc(N)cc1`, the compound was called inactive in test [1], in [2], in test [3], in [4], in test [5] and in test [6]. Besides, the result in test [7], in [8], in test [9], in test [10], in test [11] and in test [12] was inactive. In addition, the outcome in test [13], in test [14], in test [15], in [16] and in test [17] was inactive.
Usually AC50 stands for the concentration giving half of the maximal activity seen. With `CC1(C)CCC(=Cc2ccc(Cl)cc2)C1(O)Cn1cncn1` (configuration not stated), the compound was classed as inactive in [1], in test [2], in test [3], in test [4], in [5] and in [6]. The compound was called inactive in [7], in test [8], in test [18], in [10], in test [11] and in test [12]. For the same compound, the outcome in test [13], in [14], in [15] and in test [16] was inactive. Also, the AC50 in test [9] was 117 µM (active).
`CCOC(=O)C(C)OC(=O)c1cc(Oc2ccc(C(F)(F)F)cc2Cl)ccc1[N+](=O)[O-]` (configuration not stated): the compound was called inactive in test [1], in test [2], in [3], in [4], in test [5] and in [6]. Besides, the outcome in [7], in [18], in test [9], in [11], in [12] and in test [13] was inactive. For the same compound, the compound was called inactive in test [14], in [15], in test [19], in test [16] and in test [17].
As for `Cc1cnc(C2=NC(C)(C(C)C)C(=O)N2)c(C(=O)O)c1` (configuration not stated), the call in test [1], in test [2], in test [4], in test [20], in test [5] and in [6] was inactive. Besides, the outcome in test [7], in test [8], in test [18], in [9], in test [11] and in [12] was inactive. Besides, the compound was called inactive in test [13], in [14], in test [15], in test [19] and in test [16].
`Nc1c(Cl)c(F)nc(OCC(=O)O)c1Cl`: the call in test [1], in test [2], in test [3], in test [4], in test [20] and in test [5] was inactive. In addition, the outcome in test [6], in test [7], in [9], in test [11], in [12] and in [13] was inactive. Further, the result in test [14], in [15], in [19], in test [16] and in test [17] was inactive.
As to `O=c1n(Cl)c(=O)n(Cl)c(=O)n1Cl`, the call in test [1], in test [2], in test [4], in test [20], in test [5] and in test [6] was inactive. For the same compound, the result in [7], in [8], in test [18], in test [9], in test [10] and in test [11] was inactive. Besides, the compound was called inactive in [12], in test [13], in test [14], in test [15] and in [16].
In the case of `Cc1c(COC(=O)[C@@H]2[C@H](/C=C(\Cl)C(F)(F)F)C2(C)C)cccc1-c1ccccc1`, the outcome in [1], in [2], in test [3], in [4], in test [20] and in test [5] was inactive. Besides, the call in test [6], in test [7], in test [9], in [11], in [12] and in test [13] was inactive. Moreover, the compound was classed as inactive in test [14], in test [15] and in test [16].
For `CC(C)(C)C(=O)C(Oc1ccc(Cl)cc1)n1cncn1` (configuration not stated), the result in [1], in [3], in test [4], in [5], in [6] and in test [7] was inactive. The compound was classed as inactive in [9], in test [10], in test [11], in test [12], in [13] and in test [14]. The outcome in test [15] and in test [16] was inactive. Also, the AC50 in test [2] was 22.5 µM (active).
